Compound activity: PubChem, National Center for Advancing Translational Sciences (NCATS)
Rows were chosen to be rich in hits. Some 21% of all compounds tested hit in one or more screens of this group.
Shiga toxin inh – blocks Shiga toxin action in Vero cells; AID 2315; 9.2% of 290,000 active; Vero cells, Shiga toxin protein synthesis inhibition reporter; inhibition, % at 38.7 µM; in the data active = inhibition mostly above about 28%, no sharp cut-off; inactive = mostly below about 43%; note: 0% is about no effect
Cycloheximide cs – counter-screen hit for Shiga toxin inhibitors, cycloheximide; cell reporter, cycloheximide protein synthesis inhibition counterscreen; max response, %; 12% of 300,000 active; in the data active = max response mostly above about 13%, no sharp cut-off; inactive = mostly below about 14%; note: read at 38.3 µM for the half of the compounds with a filed dose; 0% is about no effect
Pf growth 48h – P. falciparum growth inhibition at 48 hours (one generation) | Potency, µM (highest dose often 28.7 µM), inactives show top-dose activity change, negative = inhibition, actives largely listed as inhibitors | P. falciparum luciferase growth in erythrocytes, 48 h | AID 504832 | 5.9% of 310,000 active; note: potency is the fitted concentration of half-maximal effect; % is set by controls: 0 for no effect and ±100 for the full control effect
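In quantitative HTS format, infected erythrocytes bearing luciferase-reporter parasites were treated for a single generation at 37 C. Luminescence after adding detection reagent served as the growth measure.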
Pf growth 96h – P. falciparum growth inhibition at 96 hour, primary screen for plastid delayed-death inhibitors; 6.9% of 320,000 active; AID 504834; Potency, µM (titrated, usually from 28.7 µM), without a hit: at the top dose activity change, negative = inhibition, usual class: inhibitors; P. falciparum luciferase reporter growth, 96 h; note: potency is the fitted concentration of half-maximal effect; % is set by controls: 0 for no effect and ±100 for the full control effect
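Parasite growth measured via integrated firefly luciferase reporter in P. falciparum. Infected erythrocytes at 2% hematocrit, 0.05% parasitemia final were treated 96 hours at 37 C under 5% CO2, and luminescence was read.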
NS1 function inh – influenza NS1 inhibition | Potency, µM (titrated, usually from 46.1 µM), inactives show top-dose activity, positive = more growth | 0.4% of 270,000 active; calls by dose curve; note: potency is the fitted concentration of half-maximal effect; actives are rising curves; nearly all actives have a fitted effect of over 50% in size
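In this qHTS, NS1 from influenza A is expressed in budding yeast, where it slows growth. Cells are switched from glucose to 2% galactose medium (pH 6.0, -URA), treated with compound, and growth recovery is read at OD600.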
SARS PLpro yeast – blocks SARS-CoV papain-like protease in a yeast assay; 0.19% of 330,000 active; Potency, µM (titrated, usually from 32.9 µM), inactives show top-dose activity, positive = growth rescue, hits mostly activators; S. cerevisiae expressing SARS-CoV PLpro, growth rescue; calls by dose curve; note: potency is the fitted concentration of half-maximal effect; 0% is about no effect; nearly all actives have a fitted effect of over 55% in size
Starred values were filed as active, the others as inactive; ? = inconclusive; . = not tested or not shown; + = active, no number; [ ] = dose if it differs, or a comment. Unless noted, calls come from the whole dose curve; as a rule, active = well fitted inhibition curve with a large enough effect; inconclusive = small, poorly fitted or top-dose-only effect, or another doubt; inactive = no such curve, though single readings can be large or run the other way.

SMILES	Shiga toxin inh	Cycloheximide cs	Pf growth 48h	Pf growth 96h	NS1 function inh	SARS PLpro yeast
CCN(c1ccc(NC(=O)CSCc2c(C)noc2C)cc1)C(C)C	.	.	?	?	.	0%
COc1ccc(C(=O)NC(C)c2nc3ccccc3[nH]2)cc1OC (stereo not drawn)	2	-2	5%	?	0%	-24%
CCn1c(N2CCN(S(=O)(=O)c3ccccc3C(F)(F)F)CC2)nc2ccccc21	-22	-9	?	?	-63%	-4%
CCCOc1ccc(/C=N/Nc2ccccn2)cc1OC	88*	50*	198%	440%	.	2%
c1ccc2oc(SCc3nc4ccccc4s3)nc2c1	+	43*	180%	189%	-48%	.
Cc1cc(C)c(NC(=O)CO/N=C2\CCCc3nonc32)c(C)c1	-17	-4	-3%	2%	6%	4%
O=C(c1ccc2c(=O)n(Cc3ccc4c(c3)OCO4)c(=O)[nH]c2c1)N1CCN(c2ccccc2)CC1	-4	-3	-9%	12µM*	10%	-5%
CCN1CCN(CCCOc2ccccc2-c2ccccc2)CC1	3	10	?	-6%	3%	0%
CCOC(=O)Cc1csc(NC(=O)COC(=O)/C=C/c2ccc(OC)cc2)n1	.	.	.	.	.	1%
CCCCCC(O)c1ccc([C@H]2CCC(=O)[C@@H]2CCCCCCC(=O)O)cc1 (stereo partly drawn)	18	-7	.	.	.	.
CC(C)c1cc(C(F)(F)F)n2nc(C(=O)Nc3ccc(-n4cnnn4)cc3)cc2n1	-7	-1	9%	0%	?	1%
CCC(Oc1ccccc1)C(=O)NCc1ccc(S(N)(=O)=O)cc1 (stereo not drawn)	2	-2	-8%	-8%	-16%	7%
CC(=O)N1CC(C)Sc2ccc(S(=O)(=O)NC(C)c3ccccc3)cc21 (stereo not drawn)	-8	-4	-3%	13µM*	2%	-1%
NC(=Nc1ccc(Cl)cc1)c1ccccc1	40	26*	62%	44%	.	-3%
CC(C)CCNC(=O)C1CCC(CNc2c(N3CCCC3)c(=O)c2=O)CC1 (stereo not drawn)	-11	-1	12µM*	-5%	-6%	3%
NC(=O)CSc1nc2sc(-c3ccccc3)cc2c(=O)n1N	34	26*	48%	?	4%	3%
C[C@@H](C(=O)Nc1ccc2ccccc2c1)[C@H]1C[C@]1(C)[C@H](NC(=O)OCc1ccccc1)c1ccccc1	51*	19*	?	10µM*	?	?
COC(=O)C1Cc2ccccc2CN1C(=O)CCl (stereo not drawn)	-10	13	?	?	.	2%
CC1CC(C)CN(C(=O)COC(=O)c2ccc3ccccc3n2)C1 (stereo not drawn)	.	.	-8%	-2%	.	0%
C=CCc1ccc(OCCOc2cccc3ccc(C)nc23)c(OC)c1	59*	30*	?	?	-49%	6%
CC(C)(C)OC(=O)N1CCC(c2c(C(=O)NCC3CCN(C4CCCC4)C3)cnn2-c2ccccc2Cl)CC1 (stereo not drawn)	18	-8	?	20%	5%	-5%
CSCCC(NS(=O)(=O)c1ccc2c(c1)OCCO2)C(=O)N(C)Cc1ccc(F)cc1 (stereo not drawn)	.	.	?	?	.	-2%
COC(=O)c1c(NC(=O)CN2CCC(C(N)=O)CC2)c2c(C)cccc2n1C	-13	-4	.	-10%	?	2%
COc1cc(OC)cc(C(=O)Nc2ccc3nc4n(c(=O)c3c2)CCCCC4)c1	49*	46*	56%	13µM*	-9%	0%
CCN(CC)S(=O)(=O)c1ccc(N2CCN(CCO)CC2)nc1	9	0	-2%	4%	-4%	26%
SMILES	Shiga toxin inh	Cycloheximide cs	Pf growth 48h	Pf growth 96h	NS1 function inh	SARS PLpro yeast
COc1ccc(Nc2ccc(S(=O)(=O)N3CCCCC3)cc2[N+](=O)[O-])cc1Cl	5	6	?	13µM*	?	4%
Cc1nc(-c2ccc(F)cc2)c(CC(=O)N(C)CC(=O)Nc2ccccc2Br)s1	.	.	13µM*	?	.	-5%
COc1cccc(CNc2ccccn2)c1O	.	34*	16%	62%	14%	-6%
CC(C)(C)c1ccc(C(=O)NCCCNC(=O)c2ccccn2)cc1	42*	11	10%	-20%	-16%	-2%
Cn1cc(C(=O)N/N=C/c2cccc(O)c2)ccc1=O	-9	-1	17%	23%	4%	4%
O=C(CSc1nc2nc3c(cc2c(=O)n1-c1ccccc1)CCCC3)Nc1ccccc1	19	7	?	12µM*	3%	-21%
O=C(COC(=O)c1ccc(NC(=O)C2CC=CCC2C(=O)O)cc1)c1ccccc1 (stereo not drawn)	75*	36*	18%	-23%	2%	1%
CCn1c(SCC(=O)c2cccs2)nnc1-c1cccs1	31	27*	28%	113%	-7%	-4%
O=C(NCCCc1ccccc1)c1ccc(CS(=O)Cc2ccccc2Cl)o1 (stereo not drawn)	-6	-1	-22%	62%	-6%	-1%
COc1cc([N+](=O)[O-])ccc1NC(=O)COC(=O)c1c[nH]c(=O)[nH]c1=O	.	.	.	.	.	-5%
O=C(Cn1nc(-c2cccc([N+](=O)[O-])c2)c2ccccc2c1=O)Nc1cccnc1	-9	-5	.	?	18%	3%
CC(C)(C)C(=O)N1CCN(c2nc3ccc(Cl)cc3s2)CC1	80*	19*	-5%[0.00184 µM]	66%	-8%	-2%
COc1ccccc1NC(=O)N1CCN(c2ccc(F)cc2)CC1	5	-2	-21%	2.3µM*	-3%	1%
CC(=O)Nc1cccc(N(C)S(C)(=O)=O)c1	-2	-4	0%	40%	1%	1%
CCN(CC)CCNC(=S)Nc1ccc(Cl)cc1	-9	2	5%	31%	2%	-3%
CCOCCCn1c(=N)c(C(=O)NCCN2CCOCC2)cc2c(=O)n3cccc(C)c3nc21	10	-4	10%	1.5µM*	-1%	-1%
O=C(COC(=O)c1ccc([N+](=O)[O-])o1)Nc1ncc(Cl)cc1Cl	.	.	.	.	.	-18%
O=C(/C=C/c1cccc([N+](=O)[O-])c1)Nc1cccc(NC(=O)c2ccco2)c1	19	11	-8%	20%	12%	2%
Cn1c(=O)c2c(ncn2CC(=O)OCc2ccccc2)n(C)c1=O	17	-3	3%	-18%	-7%	1%
CC(=O)Nc1ccc(NCc2cccs2)cc1	28	12	31%	?	4%	5%
O=C(Nc1ccccc1)c1ccc(COc2ccccc2)cc1	27	10	31%	71%	2%	0%
CCOC(=O)c1c(C)n(-c2ccccc2)c2ccc(O)cc12	22	4	?	5.9µM*	2%	1%
